Experimental findings from PubChem BioAssay (NCATS) are described below.

Several values for one entry are separate records, joined by “and”; a condition that tells them apart may be missing. Equal entries are not always repeated. A number with no mark means an inactive call. Results filed as inconclusive are left out. Activity calls are given as the source filed them. Unless noted, calls follow the shape of the dose curve; as a rule, active = well fitted curve in the direction sought with a large enough effect; inconclusive = small, poorly fitted or top-dose-only effect, or another doubt; inactive = no such curve, though single readings can be large; an effect the other way counts as inactive or inconclusive.

The nature of assay [1]: Cell Viability - Jurkat (AID 426;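 active = dose-dependent loss of cell ATP signal giving a full or clear fitted curve, ranked by lower potency value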;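 also: potency is read from the fitted curve at half-maximal effect; cells exposed to compound for 40 hours at 37 °C before ATP read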). The note with it: qHTS. The procedure, abridged: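 Luminescent ATP read-out (CellTiter-Glo, 20 min at room temperature) after 40 hr compound exposure at 37 °C of Jurkat E6-1 cells, 5000/well. Decreased ATP taken as cytotoxicity; AC50 from standard Hill equation.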
Assay [2] in a line: Cell Viability - H-4-II-E (AID 543).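 Also: cells exposed to compound for 40 hours; % is scaled to controls: 0 for no effect and ±100 for the full control effect; nearly all actives have a fitted effect of over 35% in size.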 The note with it: H-4-II-E rat hepatoma viability; series mostly up to 92.2 µM. An outline of the steps:
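qHTS, rat hepatoma H-4-II-E, 1500 cells/well; 40 hr compound exposure, 37 °C; CellTiter-Glo ATP luminescence after 20 min RT; AC50 by standard Hill fit.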

The target in assay [3] is Cytochrome P450 3A4 (Homo sapiens) (UniProt P08684). Kind of assay: qHTS Assay for Inhibitors and Substrates of Cytochrome P450 3A4 (AID 884). Also: % is scaled to controls: 0 for no effect and ±100 for the full control effect; nearly all actives have a fitted effect of over 50% in size. The note with it: recombinant CYP3A4, Luciferin-PPXE luminescence; series mostly up to 57.1 µM. An outline of the steps: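 Luminescent readout of luciferin produced by CYP3A4 (20 nM) dealkylation of Luciferin-PPXE, 25 uM (its KM). NADPH-driven reaction ran 60 min at RT after 10 min compound preincubation; data scaled to 57 uM ketoconazole as 100% inhibition.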

The nature of assay [4]: Cell Viability - LYMP2-001 (AID 921).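 Also: 0% = DMSO only and full inhibition = tetraoctylammonium bromide control wells; nearly all actives have a fitted effect of over 70% in size.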 The following applies: LYMP2-001 lymphoblastoid cell viability; series mostly up to 92.2 µM. The procedure, abridged:
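Cellular ATP loss read by luciferase luminescence after 24 h compound exposure at 37 C in complete medium. LYMP2-001 lymphoblastoid cells, 2500/well; qHTS concentration-response data fitted with Hill equation for AC50.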

The nature of assay [5]: MultiTox-Fluor Cytotoxicity Assay - LYMP1-002 - Dead Cells (AID 960).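 Also: 0% = DMSO and 100% = tetraoctylammonium bromide; nearly all actives have a fitted effect of over 60% in size.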 The following applies: LYMP1-002 lymphoblastoid cells, dead-cell protease fluorescence; series mostly up to 46.1 µM. An outline of the steps: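 Readout: fluorescence at 485/520 from cell-impermeant bis-AAF-R110 cleaved by proteases leaking from damaged cells. LYMP1-002 lymphoblastoid line, 16 hr compound treatment at 37 C, concentration-response in qHTS format; Hill-equation AC50 values.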

Assay [6] can be described thus: Cell Viability - LYMP2-024 (AID 988).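 Also: cells exposed to compound for 24 hr at 37 °C; plate controls were DMSO only for no effect and 92 µM tetraoctylammonium bromide for full effect; nearly all actives have a fitted effect of over 60% in size.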 The note with it: LYMP2-024 lymphoblastoid cell viability; series mostly up to 92.2 µM. The procedure, abridged: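 ATP-based luminescence (CellTiter-Glo, 30 min RT) after 24 h compound exposure at 37 C of 2500 lymphoblastoid cells/well; decrease in ATP taken as cytotoxicity. qHTS concentration-response fitted to standard Hill equation for AC50.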

Assay [7] deals with Estrogen receptor (Homo sapiens) (UniProt P03372). The experiment in a line: qHTS assay for small molecule antagonists of estrogen receptor alpha signaling (AID 588513; active = well fitted curve in the direction sought with a large enough effect in the signal ratio, with a control signal flat, not every such curve was filed as active; the % refers to the signal ratio; also: % is scaled to controls: 0 for no effect and ±100 for the full control effect). The note with it: ER-alpha-UAS-bla HEK293, beta-lactamase ratio, antagonist mode; series mostly up to 76.9 µM. An outline of the steps: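 Antagonist mode: inhibition of 0.5 nM 17-beta-estradiol-driven beta-lactamase reporter in HEK 293 ER-alpha-UAS-bla cells, 18 h at 37C, CCF4 readout after 2 h at RT. Normalised to estradiol and DMSO; titration fitted to Hill.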

Assay [8] addresses Bile acid receptor (Homo sapiens) (UniProt Q96RI1). The experiment in a line: qHTS assay for small molecule agonists of farnesoid X receptor signaling (AID 588527; calls by dose curve;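 also: 0% = vehicle basal and 100% = reference agonist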). The note with it: HEK293T FXR-UAS-bla, beta-lactamase ratio, 16 h; stronger effect = higher value. An outline of the steps: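 Read-out: beta-lactamase reporter fluorescence with CCF4 substrate in GeneBLAzer FXR-UAS-bla HEK293T cells, after 16 h compound exposure at 37 C. Response scaled between DMSO basal (0%) and chenodeoxycholic acid at 100 uM (100%).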

Assay [9] has as its target Glucocorticoid receptor (Homo sapiens) (UniProt P04150). The experiment in a line: qHTS assay for small molecule agonists of glucocorticoid receptor signaling (AID 588532; active = well fitted curve in the direction sought with a large enough effect in the signal ratio, with a control signal flat; the % refers to the signal ratio;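 also: 100% = dexamethasone at 0.1 µM and 0% = DMSO only wells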). The note with it: HeLa MMTV-bla, beta-lactamase ratio, agonist, 18 h; stronger effect = higher value; percent of dexamethasone control, DMSO zero. The procedure, abridged: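 Agonist-mode qHTS: GRE-driven beta-lactamase in HeLa cells exposed 18 h to titrated compounds (up to 92 uM), then CCF4 ratio read after 2 h at RT; Hill-fitted EC50, efficacy relative to 0.1 uM dexamethasone.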

The target is the same in assay [10]. The experiment in a line: qHTS assay for small molecule antagonists of glucocorticoid receptor signaling (AID 588533; active = well fitted inhibition curve with a large enough effect in the signal ratio, with a control signal flat, not every such curve was filed as active; the % refers to the signal ratio;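 also: cells stimulated with 2 nM dexamethasone as agonist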; also: potency is read from the fitted curve at half-maximal effect). The note with it: HeLa MMTV-bla, GRE beta-lactamase ratio, antagonist mode, 18 h; series mostly up to 76.8 µM. An outline of the steps:
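Antagonist-mode qHTS: compound titrations added to GRE-bla HeLa cells, then dexamethasone 2 nM final; 18 h, 37 C. CCF4 FRET fluorescence normalized to dexamethasone and DMSO; IC50 from Hill fit.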

For assay [11], the target named is Thyroid hormone receptor beta (Homo sapiens) (UniProt P10828). The experiment in a line: qHTS assay for small molecule agonists of thyroid hormone receptor beta signaling (AID 588545; calls by dose curve;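 also: 0% = DMSO only and 100% = 10 nM T3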). The note with it: TR-UAS-bla GripTite HEK 293, beta-lactamase ratio, agonist mode, 18 h, percent of T3 response, DMSO as zero; series mostly up to 76.7 µM. An outline of the steps: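 Efficacy and EC50 values derive from Hill fits of qHTS titration data, normalized to 10 nM T3 and DMSO-only wells. HEK 293 reporter cells were stimulated for 18 hrs at 37 C, with beta-lactamase activity measured by CCF4 fluorescence.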

Assay [12] has the same target. The experiment in a line: qHTS assay for small molecule antagonists of thyroid hormone receptor beta signaling (AID 588547; active = well fitted inhibition curve with a large enough effect in the signal ratio, with a control signal flat, not every such curve was filed as active; the % refers to the signal ratio;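 also: cells stimulated with 0.4 nM T3 agonist during compound exposure; % is scaled to controls: 0 for no effect and ±100 for the full control effect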). The following applies: TR-UAS-bla HEK293, beta-lactamase ratio, antagonist mode, 18 h. The procedure, abridged:
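Inhibition of T3-driven (0.4nM final) beta-lactamase reporter activity was measured over 0.59 nM to 92 uM compound after 18 h at 37 C. The cells were GripTite HEK293 TR-UAS-bla in charcoal/dextran-stripped serum, with CCF4 ratio read-out and IC50 from Hill fits.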

The nature of assay [13]: qHTS assay for small molecule agonists of the antioxidant response element (ARE) signaling pathway (AID 651741; active = well fitted activation curve with a large enough effect in the signal ratio; the % refers to the signal ratio; also: % of control where 0% means no effect). The note with it: HepG2 ARE-bla reporter, beta-lactamase FRET ratio, 16 h; series mostly up to 96 µM. The procedure, abridged:
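Agonist activity is measured as ARE-driven beta-lactamase expression in a stable HepG2 reporter line, using 16 h compound treatment at 37 C and a FRET substrate fluorescence readout after 2 h.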

Assay [14] has as its target Tumor necrosis factor (Homo sapiens) (UniProt P01375). Kind of assay: qHTS assay to identify small molecules that stimulate Tumor Necrosis Factor-alpha (TNF-alpha) secretion (AID 651757; active = well fitted curve in the direction sought with a large enough effect in the signal ratio; the % refers to the signal ratio; also: 0% is about no effect). The note with it: Human cells, HTRF 665/615 ratio; series mostly up to 92.2 µM. The procedure, abridged:
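THP-1 cells, 3000/well; compound 17 hrs, 37 C; add cryptate/XL665 anti-TNF-alpha antibody pair; 3 hr RT; TR-FRET (HTRF) read of secreted TNF-alpha. Quantitative HTS format.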

The nature of assay [15]: qHTS assay for small molecule antagonists of the retinoid-related orphan receptor gamma (ROR-gamma) signaling pathway - cell viability counter screen (AID 720652; active = well fitted curve in the direction sought with a large enough effect in the repeat runs; an effect the other way counts as inactive or inconclusive;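 also: CHO reporter cells with doxycycline-induced ROR-gamma expression; compound exposure lasted 16 hr before ATP read; % is scaled to controls: 0 for no effect and ±100 for the full control effect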). The following applies: RORgamma reporter cell line viability counter screen; series mostly up to 92.2 µM. An outline of the steps: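 CHO RORE-LUC/TET-ROR line, 1,000 cells/well, 37 C 5% CO2 5 hr; cpd or DMSO + doxycycline induction, 16 hr. CellTiter-Glo, 30 min RT, luminescence = ATP content.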

The target in assay [16] is Nuclear receptor subfamily 1 group I member 2 (Rattus norvegicus) (UniProt Q9R1A7). Kind of assay: qHTS assay for small molecule activators of the rat pregnane X receptor (rPXR) signaling pathway (AID 651751; call rule not given here; also: 0% is about no effect). The note with it: rPXR reporter cells, luciferase (One-Glo), 24 h.
The nature of assay [17]: qHTS assay for small molecule activators of the human pregnane X receptor (PXR) signaling pathway (AID 720659; call rule not given here; also: 0% is about no effect). The following applies: DPX-2 HepG2 CYP3A4-luciferase, 24 h; series mostly up to 92.3 µM.
Assay [18] has as its target Mitogen-activated protein kinase 10 (Mus musculus) (UniProt Q61831). The experiment in a line: JNK3 AlphaScreen Assay (AID 530; active = well fitted curve in either direction with a large enough effect, not every such curve was filed as active;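 also: kinase came from lysate of stimulated human HepG2 cells; signal reports phosphorylation of biotinylated GST-cJun 1-79 at Ser73 with 10 µM ATP; % is scaled to controls: 0 for no effect and ±100 for the full control effect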). The note with it: JNK3 lysate, c-Jun phosphorylation; series mostly up to 57.1 µM. An outline of the steps: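 Kinase buffer: 20 mM Tris-HCl pH 7.6, 10 mM MgCl2, 1 mM DTT, 0.1 mM Na3VO4, 0.01% Tween-20; ATP 10 uM. Substrate biotin-GST-cJun(1-79), enzyme from activated HepG2 lysates. Detection by Ser73 phospho-antibody AlphaScreen.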

Assay [19] addresses Vitamin D3 receptor (Homo sapiens) (UniProt P11473). The experiment in a line: qHTS assay for small molecule antagonists of vitamin D receptor signaling (AID 588541; calls by dose curve). The following applies: HEK293T VDR-UAS-bla, beta-lactamase ratio, antagonist mode; series mostly up to 76.7 µM. An outline of the steps:
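Antagonist-mode beta-lactamase reporter assay: HEK293T VDR-UAS-bla cells were exposed to titrated compound alongside 1-alpha,25-dihydroxyvitamin D3 at 3 nM final for 16 h. Values were normalized to the 50 nM agonist control and DMSO basal, with IC50 and efficacy from Hill equation fits.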

The target is the same in assay [20]. The experiment in a line: qHTS assay for small molecule agonists of vitamin D receptor signaling (AID 588543; calls by dose curve;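 also: 0% = DMSO basal and 100% = reference agonist control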). The note with it: HEK293T VDR-UAS-bla, beta-lactamase ratio, 16 h; series mostly up to 76.8 µM. An outline of the steps: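 Agonist-mode beta-lactamase reporter: HEK293T VDR-UAS-bla cells in charcoal-stripped 2% FBS, compound series 16 h 37 C, CCF4 2 h RT. EC50 from Hill fit, scaled against DMSO and 50 nM calcitriol control.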

Tumor necrosis factor (Homo sapiens), sequence (P01375 whole entry, looked up): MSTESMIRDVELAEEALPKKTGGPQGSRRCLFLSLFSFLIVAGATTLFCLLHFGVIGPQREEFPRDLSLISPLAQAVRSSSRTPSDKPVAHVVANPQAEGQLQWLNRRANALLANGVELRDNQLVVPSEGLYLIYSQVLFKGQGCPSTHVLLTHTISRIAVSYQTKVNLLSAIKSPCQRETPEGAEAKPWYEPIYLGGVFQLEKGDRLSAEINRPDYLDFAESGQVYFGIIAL
Vitamin D3 receptor (Homo sapiens), sequence (P11473 whole entry, looked up): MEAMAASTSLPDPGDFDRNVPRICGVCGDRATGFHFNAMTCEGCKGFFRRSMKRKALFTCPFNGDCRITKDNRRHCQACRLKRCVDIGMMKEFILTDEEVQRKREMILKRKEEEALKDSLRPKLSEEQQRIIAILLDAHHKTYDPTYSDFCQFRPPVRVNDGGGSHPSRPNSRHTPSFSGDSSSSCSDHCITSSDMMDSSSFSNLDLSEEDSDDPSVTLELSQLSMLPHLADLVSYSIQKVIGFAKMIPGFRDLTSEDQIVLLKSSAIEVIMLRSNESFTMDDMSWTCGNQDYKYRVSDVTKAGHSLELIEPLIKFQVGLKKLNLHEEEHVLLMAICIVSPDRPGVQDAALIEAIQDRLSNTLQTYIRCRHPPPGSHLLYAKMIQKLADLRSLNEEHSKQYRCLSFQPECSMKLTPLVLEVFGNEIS
Glucocorticoid receptor (Homo sapiens), sequence (P04150 whole entry, looked up): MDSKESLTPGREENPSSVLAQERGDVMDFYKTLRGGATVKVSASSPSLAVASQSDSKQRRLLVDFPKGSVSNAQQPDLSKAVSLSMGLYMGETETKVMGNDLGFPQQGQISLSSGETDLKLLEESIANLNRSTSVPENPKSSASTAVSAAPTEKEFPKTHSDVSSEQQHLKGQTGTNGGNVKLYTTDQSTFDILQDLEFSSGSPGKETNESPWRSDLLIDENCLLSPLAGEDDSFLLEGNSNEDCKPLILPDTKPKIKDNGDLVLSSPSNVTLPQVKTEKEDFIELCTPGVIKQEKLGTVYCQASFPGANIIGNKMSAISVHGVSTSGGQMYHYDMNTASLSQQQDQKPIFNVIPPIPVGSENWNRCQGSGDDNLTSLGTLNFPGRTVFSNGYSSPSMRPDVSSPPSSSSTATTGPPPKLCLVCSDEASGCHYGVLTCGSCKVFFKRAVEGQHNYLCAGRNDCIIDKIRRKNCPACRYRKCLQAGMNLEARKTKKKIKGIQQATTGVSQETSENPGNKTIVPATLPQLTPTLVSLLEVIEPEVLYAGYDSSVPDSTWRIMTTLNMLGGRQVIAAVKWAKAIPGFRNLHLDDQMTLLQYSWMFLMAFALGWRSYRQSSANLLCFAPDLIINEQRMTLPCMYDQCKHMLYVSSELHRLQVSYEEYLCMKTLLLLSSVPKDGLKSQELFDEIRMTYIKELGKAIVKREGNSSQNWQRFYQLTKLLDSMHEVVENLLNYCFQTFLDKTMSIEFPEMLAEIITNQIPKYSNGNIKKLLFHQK
Cytochrome P450 3A4 (Homo sapiens), sequence (P08684 whole entry, looked up): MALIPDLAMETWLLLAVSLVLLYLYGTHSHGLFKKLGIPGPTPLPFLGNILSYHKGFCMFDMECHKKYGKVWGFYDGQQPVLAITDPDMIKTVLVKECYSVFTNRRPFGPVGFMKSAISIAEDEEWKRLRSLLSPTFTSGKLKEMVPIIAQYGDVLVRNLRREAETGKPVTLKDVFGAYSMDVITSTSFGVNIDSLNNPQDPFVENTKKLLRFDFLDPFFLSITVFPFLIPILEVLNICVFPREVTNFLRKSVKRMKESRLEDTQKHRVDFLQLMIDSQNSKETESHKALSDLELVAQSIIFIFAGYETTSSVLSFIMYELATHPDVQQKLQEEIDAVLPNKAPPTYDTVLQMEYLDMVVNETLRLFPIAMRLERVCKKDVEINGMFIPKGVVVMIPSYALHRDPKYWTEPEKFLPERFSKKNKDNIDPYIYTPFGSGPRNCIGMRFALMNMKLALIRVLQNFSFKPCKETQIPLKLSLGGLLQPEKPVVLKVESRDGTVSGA
Bile acid receptor (Homo sapiens), sequence (Q96RI1 whole entry, looked up): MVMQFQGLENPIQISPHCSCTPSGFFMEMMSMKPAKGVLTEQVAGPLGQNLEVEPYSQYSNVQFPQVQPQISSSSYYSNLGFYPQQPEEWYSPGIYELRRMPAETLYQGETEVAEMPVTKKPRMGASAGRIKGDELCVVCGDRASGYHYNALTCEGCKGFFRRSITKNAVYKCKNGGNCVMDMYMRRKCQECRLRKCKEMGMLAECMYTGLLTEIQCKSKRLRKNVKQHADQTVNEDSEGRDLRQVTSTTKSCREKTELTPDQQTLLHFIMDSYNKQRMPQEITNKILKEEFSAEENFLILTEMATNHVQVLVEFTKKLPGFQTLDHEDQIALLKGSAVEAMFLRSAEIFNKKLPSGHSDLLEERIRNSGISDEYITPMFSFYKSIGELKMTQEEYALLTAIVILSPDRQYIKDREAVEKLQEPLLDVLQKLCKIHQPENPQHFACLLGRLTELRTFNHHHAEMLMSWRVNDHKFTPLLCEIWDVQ
Thyroid hormone receptor beta (Homo sapiens), sequence (P10828 whole entry, looked up): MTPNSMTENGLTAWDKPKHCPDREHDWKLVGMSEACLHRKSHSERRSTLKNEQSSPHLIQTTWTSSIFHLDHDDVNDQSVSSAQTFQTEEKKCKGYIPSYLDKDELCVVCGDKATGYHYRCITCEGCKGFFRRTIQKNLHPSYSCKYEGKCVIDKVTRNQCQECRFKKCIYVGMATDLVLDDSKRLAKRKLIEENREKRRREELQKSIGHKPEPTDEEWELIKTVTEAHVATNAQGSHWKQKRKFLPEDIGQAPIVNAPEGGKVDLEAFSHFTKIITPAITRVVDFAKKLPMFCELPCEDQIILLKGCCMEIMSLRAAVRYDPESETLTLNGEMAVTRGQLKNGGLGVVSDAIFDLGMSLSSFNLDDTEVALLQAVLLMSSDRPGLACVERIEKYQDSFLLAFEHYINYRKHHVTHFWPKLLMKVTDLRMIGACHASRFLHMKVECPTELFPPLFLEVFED
Estrogen receptor (Homo sapiens), sequence (P03372 whole entry, looked up): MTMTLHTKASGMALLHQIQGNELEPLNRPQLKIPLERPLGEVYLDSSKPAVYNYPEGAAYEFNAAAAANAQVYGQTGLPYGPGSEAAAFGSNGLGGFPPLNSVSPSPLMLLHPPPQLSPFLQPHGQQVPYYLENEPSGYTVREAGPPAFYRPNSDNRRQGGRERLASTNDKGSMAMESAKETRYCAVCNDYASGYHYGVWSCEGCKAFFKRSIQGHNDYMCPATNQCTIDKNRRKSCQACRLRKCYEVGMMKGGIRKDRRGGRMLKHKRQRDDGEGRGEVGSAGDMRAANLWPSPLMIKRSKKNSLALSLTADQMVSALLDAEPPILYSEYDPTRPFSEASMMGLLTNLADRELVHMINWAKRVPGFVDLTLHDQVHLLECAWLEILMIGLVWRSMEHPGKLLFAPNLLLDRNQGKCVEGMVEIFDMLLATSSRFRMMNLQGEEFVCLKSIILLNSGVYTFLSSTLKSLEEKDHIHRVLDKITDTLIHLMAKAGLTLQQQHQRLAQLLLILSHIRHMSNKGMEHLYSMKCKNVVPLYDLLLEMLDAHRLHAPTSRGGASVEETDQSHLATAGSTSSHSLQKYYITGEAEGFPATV
Nuclear receptor subfamily 1 group I member 2 (Rattus norvegicus), sequence (Q9R1A7 whole entry, looked up): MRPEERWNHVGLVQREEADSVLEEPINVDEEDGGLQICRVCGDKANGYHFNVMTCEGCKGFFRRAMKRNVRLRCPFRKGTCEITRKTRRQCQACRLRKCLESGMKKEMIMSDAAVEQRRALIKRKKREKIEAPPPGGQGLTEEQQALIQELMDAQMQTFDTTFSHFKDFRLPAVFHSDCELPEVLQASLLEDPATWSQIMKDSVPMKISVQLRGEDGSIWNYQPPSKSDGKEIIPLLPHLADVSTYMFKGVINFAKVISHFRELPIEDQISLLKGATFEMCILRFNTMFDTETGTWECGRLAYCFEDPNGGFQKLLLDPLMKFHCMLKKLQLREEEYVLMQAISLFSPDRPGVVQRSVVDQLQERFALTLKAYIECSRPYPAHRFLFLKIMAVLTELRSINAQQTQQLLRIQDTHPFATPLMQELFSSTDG

As to `CC(C)(C)OOC(C)(C)C`, in assay [1], the Potency is above 92 µM. The Potency entry in assay [2], in assay [3], in assay [4], in assay [5], in assay [6] and in assay [7] was “inactive” in each case. The Potency result in [10], in [13] and in assay [15] was “inactive” throughout. The activation in [8] is -0.0913%; in assay [9], -1.7%. The result in assay [11], in assay [14] and in [17] was inactive. For the same molecule, the activity change % (negative = inhibition) in [12] is -4.91%. In assay [16], the max response was 2.42%.
For `Clc1cccc(C(Cl)(Cl)Cl)n1`, the Potency in assay [1] is above 92 µM. The result in assay [18], in [11], in assay [14] and in assay [17] was inactive. Besides, the Potency result in [2], in assay [4], in assay [6], in assay [7], in assay [13] and in assay [15] was “inactive” each time. For the same molecule, the activation in [8] was 0.959% and 2.76%. Further, the activity change % (negative = inhibition) in assay [12] was -14.1% and -4.27%. In addition, the max response in [16] is -2.08% and -3.74%.
On to `Brc1ccccc1`, for which the Potency in assay [1] is above 92 µM. Besides, the molecule was called inactive in [18], in assay [19], in assay [20], in assay [11], in assay [14] and in [17]. For the same molecule, the Potency entry in assay [2], in assay [3], in assay [4], in assay [5], in assay [6] and in assay [7] was “inactive” throughout. Further, the Potency result in assay [10] and in [15] was “inactive” each time. Also, the activation in [9] is -10.5% and -5.75%. The activity change % (negative = inhibition) in assay [12] is -13.6% and -17.2%. Besides, the max response in assay [16] was 0.981% and 1.34%.
As for `C[C@]12CC[C@H]3[C@@H](CCC4=CC(=O)CC[C@@]43C)[C@@H]1CC[C@@H]2O`, the Potency was above 92 µM in assay [1] and 7.08 µM (active) in assay [10]. For the same molecule, the Potency entry in [3], in assay [4], in [5], in assay [6] and in assay [15] was “inactive” in each case. Further, the activation in assay [9] is -9.17%. Also, the result in assay [20], in [11], in assay [14] and in assay [17] was inactive. In addition, in assay [12], the activity change % (negative = inhibition) was 14.5%. Moreover, the max response in assay [16] was 3.05%.
For `Clc1nc(Cl)nc(Cl)n1`, the outcome in assay [18], in [19], in [20], in assay [11] and in assay [14] was inactive. For the same molecule, the Potency result in assay [2], in assay [3], in [4], in assay [5], in [6] and in assay [7] was “inactive” throughout. Also, the Potency entry in assay [10], in assay [13] and in assay [15] was “inactive” each time. Besides, the activation in assay [9] was 2.08% and -5.01%. Further, the activity change % (negative = inhibition) in [12] is -1.04%. Moreover, in [16], the max response was -1.06% and -1.98%.
On to `c1ccc2c(c1)CCCC2`, for which the Potency in [1] is above 92 µM. In addition, the call in assay [18], in assay [19], in assay [20], in [11], in assay [14] and in [17] was inactive. Further, the Potency entry in [2], in assay [3], in [4], in [5], in assay [6] and in assay [7] was “inactive” in each case. The Potency entry in assay [10], in assay [13] and in assay [15] was “inactive” in each case. Also, the activation in [8] is -2.64%; in assay [9], 3.9%. Besides, the activity change % (negative = inhibition) in assay [12] was 3.81%. The max response in [16] was -0.477%.
